Assay outcomes: PubChem BioAssay, National Center for Advancing Translational Sciences (NCATS)
This is a sample that favours compounds with a hit; in the whole collection about 2.9% have one here.
ClpP mod – qHTS Assay for Activators of ClpP; ATP-dependent Clp protease proteolytic subunit (Bacillus subtilis (strain 168)), P80244; purified B. subtilis ClpP, FRET peptide cleavage, 20 min; Potency, µM (doses to about 57.5 µM), without a hit: at the top dose activity change, negative = active; 340,000 tested, 1.9% active; AID 651965, 2013; active = well fitted falling curve with a large enough effect; inconclusive = small, poorly fitted or top-dose-only effect; inactive = no such curve, though single readings can be large or run the other way; also: potency is read from the fitted curve at half-maximal effect; the source files actives as falling curves though it sought activators and does not explain the sign; nearly all actives have a fitted effect of over 65% in size
Target sequence (P80244 whole entry, looked up): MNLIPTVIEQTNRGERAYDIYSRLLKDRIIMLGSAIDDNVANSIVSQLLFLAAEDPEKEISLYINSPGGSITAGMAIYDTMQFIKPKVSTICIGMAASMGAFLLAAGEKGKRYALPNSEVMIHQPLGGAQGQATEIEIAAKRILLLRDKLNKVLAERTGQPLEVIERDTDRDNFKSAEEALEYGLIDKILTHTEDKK
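ClpP 10 microg/mL final, pH 8 Tris/KCl buffer with BSA, glycerol, Tween-20; compound pinned in; FRET-FV substrate; RT 20 min; Ex320/Em430; ΔFRET vs ADEP 5.8 microM, DMSO, no enzyme.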
GLP-1R agonist – GLP-1 receptor (human) agonism | P43220 | HEK293 GLP-1R CRE-luciferase, luminescence, 4-6 h; cells express a hypersensitive GLP-1R form | Potency, µM (titrated, usually from 45.6 µM), for inactives: at the highest dose activation, usual class: activators | 380,000 tested, 0.007% active | AID 624172; also: potency is read from the fitted curve at half-maximal effect; % of control where 0% means no effect
Target sequence (P43220 whole entry, looked up): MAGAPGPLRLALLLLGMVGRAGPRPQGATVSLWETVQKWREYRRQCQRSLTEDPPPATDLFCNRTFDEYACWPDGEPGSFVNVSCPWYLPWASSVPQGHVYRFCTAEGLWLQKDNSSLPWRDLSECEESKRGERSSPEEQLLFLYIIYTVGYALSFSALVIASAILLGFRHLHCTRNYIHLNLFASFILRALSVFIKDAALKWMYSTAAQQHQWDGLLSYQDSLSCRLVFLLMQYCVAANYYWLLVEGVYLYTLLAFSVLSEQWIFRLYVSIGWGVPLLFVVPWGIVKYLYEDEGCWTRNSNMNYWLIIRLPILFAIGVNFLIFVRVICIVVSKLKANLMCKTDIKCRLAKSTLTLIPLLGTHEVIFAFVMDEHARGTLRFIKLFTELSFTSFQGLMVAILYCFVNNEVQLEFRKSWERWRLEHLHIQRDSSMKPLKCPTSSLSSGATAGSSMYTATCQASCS
GLP1R inv ag – inverse agonists of human GLP-1 receptor; P43220; HEK293 GLP-1R CRE-luciferase, luminescence, 24 h; GLP-1R form is constitutively active; Potency, µM (series often up to 38.3 µM), inactives show at the highest dose activity change, negative = inhibition, hits mostly inhibitors; AID 624417; 410,000 tested, 1.6% active; also: potency is read from the fitted curve at half-maximal effect; % is scaled to controls: 0 for no effect and ±100 for the full control effect; nearly all actives have a fitted effect of over 55% in size
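Inverse agonists were sought by their lowering of basal cAMP reporter luciferase output in HEK293 cells stably carrying constitutively active human GLP-1R, after 24 h compound treatment.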
GLP1R cytotox – cytotoxic in the GLP-1 receptor inverse agonist counter-screen. Potency, µM (highest dose often 38.3 µM), for the others: top-dose activity change, negative = inhibition, hits mostly inhibitors. HEK293 cAMP-luciferase reporter cells, luminescence, 24 h. 410,000 tested, 0.13% active;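 also: loss of luciferase light is scored as toxicity; potency is read from the fitted curve at half-maximal effect; % is scaled to controls: 0 for no effect and ±100 for the full control effect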
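Here, cytotoxicity is scored as loss of luminescence. The MLSMR collection was tested on cells seeded in medium containing 10% Nu serum, with a 24 hr compound exposure preceded by 12 hours of culture.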
p53 reactivation – re-activators of mutant p53. H1299 p53-A138V BP100-luciferase reporter, luminescence, 24 h. Potency, µM (titrated, usually from 92.2 µM), for inactives: top-dose activity change, positive = activation, hits mostly activators. 320,000 tested, 0.063% active; also: potency is read from the fitted curve at half-maximal effect; % of control where 0% means no effect; nearly all actives have a fitted effect of over 45% in size
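H1299 (p53-null), stable ts p53-A138V + BP100-Luc; 1000 cells/well, Opti-MEM/10% FBS; cpd 4 pt, 1:5; 24 h, 37 deg C, 5% CO2; detection reagent 10 min RT; luminescence.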
LDHA inh – blocks human lactate dehydrogenase A. P00338. purified LDHA, NADH/diaphorase-resazurin fluorescence; active compounds read low. activity change, % (values are at about 110 or 230 µM). 480,000 tested, 0.15% active. AID 1347041; in the data active = activity change below about -30%; inconclusive = mostly about -25% to -30%;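 also: plate controls were DMSO wells for no effect and wells without enzyme for full effect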
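Enzyme activity of human lactate dehydrogenase 5 (2 nM; 0.06 mM NADH, 0.2 mM pyruvate, 5 min, RT) is measured via a resazurin/diaphorase fluorescence readout of residual NADH.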
The depositor's hits bear a star; ? = inconclusive; . = not tested or not shown; [ ] = remark or other dose. Unless noted, calls follow the shape of the dose curve; as a rule, active = well fitted curve in the direction sought with a large enough effect; inconclusive = small, poorly fitted or top-dose-only effect, or another doubt; inactive = no such curve, though single readings can be large; an effect the other way counts as inactive or inconclusive.

SMILES | ClpP mod | GLP-1R agonist | GLP1R inv ag | GLP1R cytotox | p53 reactivation | LDHA inh
Cc1c(NC(=O)C(C)(C)Oc2ccc(Cl)cc2)cccc1-c1nc2ccccc2o1 | ? | . | 11.2µM* | 21.6% | . | -4.9
Cc1cc(C)c(-c2csc(NC(=O)/C=C/c3cccs3)n2)c(C)c1 | -19.4% | -18.5% | 3.16µM* | 17.0% | -1.9% | -4.0
Cc1ccc(OCCn2cc(C(=O)c3cccs3)c3ccccc32)cc1 | -14.3% | . | ? | 2.6% | . | -0.7
O=C(CCCCCNC(=O)N1CCn2c1nc1ccccc12)NCc1ccccc1Cl | 1.5% | 12.9% | 7.08µM* | -9.3% | -24.9% | -1.8
O=C(OCC(=O)N1CCN(C(=O)COC(=O)c2ccccc2NCCO)CC1)c1ccccc1NCCO | 3.8% | -7.9% | -1.2% | 0.4% | . | -1.0
CC(C)c1nc2sc3c(SCC(=O)NCc4ccco4)ncnc3c2c2c1CCC2 | 25.1µM* | 28.2% | 72.1% | -17.0% | -0.7% | -0.4
CC(=NNC(N)=S)c1ccc2cc3c(cc2c1)OCO3 | -4.7% | 18.5% | 2.82µM* | ? | . | -6.2
Cc1ccc(-c2cn3c(n2)sc2cc(C(=O)N4CCCCC4)ccc23)cc1 | 25.1µM* | . | ? | -2.9% | . | 0.3
C=C(Br)Cn1c(CCC)nc2ccccc21 | -0.1% | 4.6% | 3.55µM* | 5.6% | 0.6% | -1.4
CCn1c(O)c(N=NC(=S)NCC2CCCO2)c2ccccc21 (configuration not stated) | 0.1% | 7.2% | 2.82µM* | ? | 3.7% | -1.8
O=C(NCc1ccc(F)cc1)C(=O)NCC1OCCN1S(=O)(=O)c1ccc2c(c1)OCCO2 (configuration not stated) | . | 4.8% | -0.7% | -1.5% | 2.1% | -0.2
N#Cc1nc(-c2ccc(OCc3ccccc3)cc2)oc1NCc1cccnc1 | ? | 26.3% | -9.8% | -18.5% | 2.4% | 0.0
CN1CCN(CCC2(c3ccccc3)CCOC(C)(C)C2)CC1 (configuration not stated) | . | . | . | . | . | 0.5
COC(=O)c1ccc(N/C=C\C(=O)c2ccc3c(c2)OCO3)cc1 | . | 4.9% | 49.9%[7.66 µM] | 8.1%[7.66 µM] | 3.1% | -7.7
Cc1[nH]c2ccccc2c1-c1nc2ccccc2[nH]1 | 15.8µM* | 19.5% | -14.9% | -5.7% | 21.8% | -3.1
Cn1cccc1C(=O)NC(=O)COC(=O)C12CC3CC(CC(O)(C3)C1)C2 | 13.2% | -26.5% | -15.0% | -11.2% | 25.5% | -1.2
NC(=O)c1nsc(C(=O)N(c2cccc(F)c2)C(C(=O)NCc2ccccc2)c2ccc(O)cc2)c1N (configuration not stated) | -1.4% | 11.0% | ? | -12.0% | 7.0% | 4.2
Clc1ccc(-c2cc3ccccc3nc2N2CCOCC2)cc1 | . | 7.1% | 10µM* | 3.5% | 12.1% | -8.9
CCOC(=O)c1c(-c2ccc(Cl)cc2)cn2ccccc12 | 31.6µM* | 6.1% | 1.7% | -2.4% | -1.6% | -3.8
CCOC(=O)c1cc(S(=O)(=O)N(C)CC(=O)Nc2cccc(C)c2C)cn1C | . | . | . | . | . | -7.5
O=C(CSc1nc2c(sc3ccccc32)c(=O)n1CCO)NCc1ccco1 | -23.7% | -9.7% | 0.0% | 2.1% | 2.0% | -4.0
CCN(CC)S(=O)(=O)c1ccc(N2CCOCC2)c(NC(=O)c2cc(C)cc(C)c2)c1 | -1.7% | 18.2% | -22.0% | 1.2% | -0.4% | -0.8
CCOC(=O)c1c(N)sn(-c2ccccc2)c1=S | 0.8% | -2.0% | 3.9% | 6.1% | 2.7% | 2.0
CCCCn1c(-c2ccc(OC)cc2)nc2c(=O)n(C)c(=O)[nH]c21 | 4.3% | 1.1% | 11.1% | 14.6% | 4.7% | -1.5
FC(F)(F)c1cc(-c2ccccc2)nc(NC2CCCC2)n1 | 31.6µM* | -3.3% | ? | -1.4% | 7.3% | -2.7
SMILES | ClpP mod | GLP-1R agonist | GLP1R inv ag | GLP1R cytotox | p53 reactivation | LDHA inh
COc1ccc(-c2c(C)nn3c(C(F)(F)F)cc(-c4ccc(C)cc4)nc23)cc1 | -0.9% | . | 1.9% | 5.2% | . | -6.9
Cc1ccc2c(c1)C(=O)N1[C@H]3c4ccccc4OC[C@@H]3[C@H](c3ccccc3)[C@]1(C)C(=O)N2 | -15.1% | -2.5% | 11.2µM* | 11.1% | -4.4% | -16.9
Cc1nc2ccccc2n1Cc1ccccc1 | -1.4% | 5.8% | -2.7% | -3.7% | 2.7% | -4.4
COCCNC(=O)c1c(N)n(-c2ccccc2)c2nc3ccccc3nc12 | 17.8µM* | -0.4% | -4.1% | 410.0% | 4.3% | 1.4
Cc1ccccc1-c1ocnc1C(=O)Nc1ccccc1NC(=O)c1ccccn1 | . | 12.6% | 3.98µM* | ? | -0.2% | -1.5
CC(C)CNC(=O)c1c(N)n(/N=C/c2cccnc2)c2nc3ccccc3nc12 | . | . | . | . | 0.5% | .
O=C(Nc1ccncc1)c1ccc2ccccc2c1 | 22.4µM* | 1.6% | 27.4%[7.66 µM] | 3.8%[7.66 µM] | 9.5% | -6.9
CC(C)(C)S(=O)N1Cc2cc(C(=O)O)nc(-c3cccc(-c4cc5ccccc5o4)c3)c2[C@H]1CCO (some centres not stated) | -1.5% | 4.8% | 3.3% | -0.9% | . | -32.5*
O=C(Cn1ccnc1[N+](=O)[O-])NCCO | . | 3.5% | . | . | . | .
COc1ccc(NC(=O)C2(c3ccc(C)cc3)CCCC2)cc1 | . | . | . | . | . | -0.4
CCC(Oc1ccccc1F)C(=O)Nc1ccc(F)c(Cl)c1 (configuration not stated) | . | . | . | . | . | 1.9
CCc1nnc(NC(=O)C2CCN(c3nccc(C)n3)CC2)s1 | 31.6µM* | -4.2% | -8.4% | ? | -2.6% | -4.3
O=C(Nc1cccc2cccnc12)C(c1ccccc1)c1ccccc1 | . | . | . | . | . | -1.4
COc1cc2[nH]c(=O)n(CCC(=O)N3CCC(N4CCCCC4)CC3)c(=O)c2cc1OC | 31.6µM* | -1.8% | 4.0% | 15.4% | -11.7% | 4.6
Cc1c(Cl)cccc1NC(=S)N(CCCN1CCOCC1)Cc1ccco1 | . | 5.4% | ? | -0.9% | -1.6% | -0.7
COc1cccc(-c2cnc3c(NC=O)cc(-c4ccc(OC)cc4OC)cn23)c1 | -1.0% | ? | 0.794µM* | -36.5% | . | 0.1
Fc1ccc(-c2csc3ncnc(N4CCN(c5ccccc5)CC4)c23)cc1 | . | 12.5% | 12.6µM* | 1.6% | 1.6% | 0.7
